Consider 29 compounds from PubChem BioAssay (NCATS).

Records with an inconclusive call do not appear. Values without a mark were called inactive. Calls of active or inactive are those of the source. Calls come from the whole dose curve; as a rule, active = well fitted curve in the direction sought with a large enough effect; inconclusive = small, poorly fitted or top-dose-only effect, or another doubt; inactive = no such curve, though single readings can be large; an effect the other way counts as inactive or inconclusive.

For one test, the system named is PA-1. Briefly: Primary qHTS to identify gynecologic anti-cancer compounds using libraries of approved drugs and bioactive compounds (AID 1345084). Note: nearly all actives have a fitted effect of over 55% in size. The note with it: Gynecologic cancer cell panel viability, ATPlite luminescence, 48 h; series mostly up to 57.5 µM. A digest of the protocol: (§1)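 Cell viability after 48 h drug treatment, ATPlite luminescence readout; five doses.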
(In general: qHTS replaces the single test concentration by a dilution series.)

The subject of another test is Tov112D. The description is as above. To be noted: Gynecologic cancer cell panel viability, ATPlite luminescence, 48 h; series mostly up to 57.5 µM. A digest of the protocol:
as §1

Another test concerns JEG-3. The test is described as above. To be noted: Gynecologic cancer cell panel viability, ATPlite luminescence, 48 h; series mostly up to 57.5 µM. A digest of the protocol:
as §1

Test [1] is described as follows: qHTS assay to identify inhibitors of the type 1 interferon - major histocompatibility complex class I in skeletal muscle: Counter screen cell viability and HiBit confirmation (AID 1347412). For all read-outs here: nearly all actives have a fitted effect of over 60% in size. The note with it: iHSKM muscle cells + IFN-b, HiBiT or CellTiter-Glo, 24 h; for activity change, negative = inhibition: at 45.9 µM (top of the series). A digest of the protocol:
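Human myoblast knock-in line, 4.0 ng/ml IFN-beta stimulation, 24 h compound treatment. Endpoints: HiBiT lytic luminescence (HLA-B level) and CellTiter Glo (ATP). Dosing 12 concentrations, 3-fold steps, 46 uM highest final.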

The test system of the next test is HeLa. Briefly: Primary qHTS to identify gynecologic anti-cancer compounds using libraries of approved drugs and bioactive compounds (AID 1345084). Note: nearly all actives have a fitted effect of over 55% in size. To be noted: Gynecologic cancer cell panel viability, ATPlite luminescence, 48 h; series mostly up to 57.5 µM. A digest of the protocol:
as §1

In another test the test system is Tov-21-G. The test is described as above. The note with it: Gynecologic cancer cell panel viability, ATPlite luminescence, 48 h; series mostly up to 57.5 µM. A digest of the protocol: as §1
A general note: Cellular ATP, detected with luciferase, serves as a proxy for viable cell number.

For the next test, the system named is Es-2. The test is described as above. The note with it: Gynecologic cancer cell panel viability, ATPlite luminescence, 48 h; series mostly up to 57.5 µM. A digest of the protocol: as §1
A further test concerns OV90. The test is described as above. The note with it: Gynecologic cancer cell panel viability, ATPlite luminescence, 48 h; series mostly up to 57.5 µM. A digest of the protocol:
as §1

A further test has as its system SKOV3. The description is as above. To be noted: Gynecologic cancer cell panel viability, ATPlite luminescence, 48 h; series mostly up to 57.5 µM. A digest of the protocol:
as §1

In another test the test system is Hek293T. Described as above. To be noted: Gynecologic cancer cell panel viability, ATPlite luminescence, 48 h, control line for the selectivity index; series mostly up to 57.5 µM. A digest of the protocol: as §1
% is set by controls: 0 for no effect and ±100 for the full control effect; potency is the fitted concentration of half-maximal effect.

Turning to `C[C@@H](Oc1cc(-n2cnc3ccc(OC4CCN(C)CC4)cc32)sc1C(N)=O)c1ccccc1C(F)(F)F`, the Potency in the test with PA-1 was 0.316 µM (active).

For `CCN(CC)c1ccc2c(O)c(C=Nc3ccc(CC(=O)O)c(-c4c5c(nc6ccccc46)CCC(C(=O)NN)C5)c3)c(=O)oc2c1` (centres undefined), the Potency result in the test with Tov112D was “inactive”.

On to `Oc1ccc(CNc2ccccc2F)c2cccnc12`, for which, in the test with JEG-3, the Potency entry was “inactive”. Also, in the test on PA-1, the Potency is 17.8 µM (active).

Regarding `CCN1CCN(Cc2ccc(NC(=O)Nc3ccc(Oc4cc(NC)ncn4)cc3)cc2C(F)(F)F)CC1`, the Potency in test [1] (HiBiT) is 5.57 µM (active). The activity change, negative = inhibition in test [1] (Viability) was -17.1%.

Regarding `Cn1cc(S(=O)(=O)c2ccc(Cl)cc2)c2cccc(N3CCNCC3)c21`, the Potency result with HeLa was “inactive”. Besides, the values for the Potency with Tov-21-G and with Tov112D were 20 µM (active) and 28.2 µM (active), respectively.

As for `CCOC(=O)Nc1cc(-c2ccc(C)c(NS(C)(=O)=O)c2)nn2c(C)nnc12`, the Potency in the test with Es-2 is 12.6 µM (active); in the test with OV90 it was 12.6 µM (active); with PA-1, 31.6 µM (active); with SKOV3 it was 7.08 µM (active).

Turning to `Cc1cc(C)c(Nc2ccnc(Nc3ccc(C#N)cc3)n2)c(C)c1`, the Potency result with JEG-3 and in the test on PA-1 was “inactive” in each case. Moreover, the Potency in the test on OV90 was 10 µM (active).

For the compound `C=CC(=O)Nc1cccc(CN2C(=O)N(c3c(Cl)c(OC)cc(OC)c3Cl)Cc3cnc(NCCCCN(CC)CC)nc32)c1`, the Potency entry with Es-2, in the test on Hek293T, in the test with JEG-3 and in the test with OV90 was “inactive” each time.

`COc1cc2ncnc(Nc3cccc(Cl)c3F)c2cc1OC(=O)N1CCN(C)C[C@H]1C`: the Potency in the test with Tov112D is 22.4 µM (active).

As to `CCNC(=O)Nc1ccc(-c2nc3c(c(N4CCOC[C@@H]4C)n2)CCN(c2ncccn2)C3)cc1`, the Potency in the test on Hek293T was 1 µM (active); in the test on OV90, 1.26 µM (active); in the test on PA-1, 1.12 µM (active). The Potency entry in the test on JEG-3 is “inactive”.

For the compound `Cn1c(=O)n(-c2ccc(C(C)(C)C#N)cc2)c2c3cc(C#Cc4cccnc4)ccc3ncc21`, the Potency was 0.0891 µM (active) in the test with Hek293T, 0.224 µM (active) in the test with OV90, 0.282 µM (active) with PA-1 and 0.158 µM (active) in the test on Tov-21-G.

`CCS(=O)(=O)N1CCN(c2ccc(Nc3ncc(C(N)=O)c(NC4CC4)n3)cc2)CC1`: the Potency result with JEG-3 and with Tov112D was “inactive” throughout. The Potency is 12.6 µM (active) with OV90 and 1.98 µM (active) in [1] (HiBiT). Besides, the activity change, negative = inhibition in test [1] (Viability) was 5.56%.

For the compound `Cc1ccc(C(=O)N(CCCN)C(c2oc3cc(Cl)ccc3c(=O)c2Cc2ccccc2)C(C)C)cc1` (centres undefined), in the test with OV90, the Potency entry is “inactive”.

Turning to `COc1cc(-c2ncn(/C=C\C(=O)OC(C)C)n2)cc(C(F)(F)F)c1`, the Potency in the test with Es-2 was 0.891 µM (active); in the test with HeLa, 15.8 µM (active); in the test with PA-1, 0.562 µM (active).

For `CC(=O)NC1=NN(C(C)=O)C(C)(c2ccccc2)S1` (centres undefined), the Potency was 14.1 µM (active) in the test with HeLa, 3.98 µM (active) with PA-1 and 3.16 µM (active) with Tov112D. The Potency result with OV90 was “inactive”.

As for `CCOc1cc2ncc(C#N)c(Nc3ccc(F)c(Cl)c3)c2cc1NC(=O)/C=C/CN(C)C`, the Potency in the test on Hek293T was 25.1 µM (active); with SKOV3, 0.398 µM (active); in the test on Tov-21-G it was 1 µM (active); in test [1] (HiBiT) it was 1.98 µM (active); in test [1] (Viability), 17.6 µM (active). Also, in the test on OV90, the Potency entry is “inactive”.

With `C=C1C(=O)OC2C1CCC(=C)C1CC(OC(C)=O)C(=C)C12` (centres undefined), the Potency result with HeLa, in the test with SKOV3 and in the test with Tov112D was “inactive” throughout.

Regarding `COc1cc2c(cc1OC)[C@@H]1[C@H](O)[C@@H](OC)C=C3CCN(C2)[C@H]31`, the Potency result in the test with HeLa, in the test with JEG-3 and in the test on SKOV3 was “inactive” each time.

For the compound `COc1cc(OC)c(/C=C/S(=O)(=O)Cc2ccc(OC)c(NCC(=O)O)c2)c(OC)c1`, the Potency in the test on Es-2 was 0.316 µM (active); with HeLa, 0.251 µM (active); with JEG-3, 0.447 µM (active); in the test with PA-1, 0.224 µM (active); with Tov112D it was 0.316 µM (active).

Take `COc1cc(C2c3cc4c(c(O)c3CC(CO)C2C(=O)O)OCO4)cc(OC)c1O` (centres undefined): the Potency in the test on Es-2 is 3.55 µM (active); in the test on Hek293T it was 3.98 µM (active); in the test on PA-1, 2 µM (active); with SKOV3, 11.2 µM (active); in the test on Tov112D it was 4.47 µM (active).

Take `Cc1cccc(/C=N/Nc2cc(N3CCOCC3)n3nc(-c4ccncc4)cc3n2)c1`: the Potency in the test on OV90 is 2 µM (active); in the test on Tov112D it was 3.98 µM (active).

Consider `N#Cc1cnc2cnc(NCc3cccnc3)cc2c1Nc1ccc(F)c(Cl)c1`, for which the Potency entry with HeLa and in the test on JEG-3 was “inactive” in each case.

As to `CCCCC1CCN(CCCC(=O)c2ccccc2C)CC1`, the Potency entry with Es-2, with HeLa, with SKOV3 and in the test with Tov-21-G was “inactive” in each case.

Regarding `CCc1cnn2c(NCc3ccc[n+]([O-])c3)cc(N3CCCCC3CCO)nc12` (centres undefined), the Potency entry with JEG-3 and with OV90 was “inactive” each time.

For the compound `Cc1c(C(=O)N2CCOc3ccc(-c4ccc(N)nc4)cc3C2)ccc(S(C)(=O)=O)c1F`, in the test on JEG-3, the Potency entry was “inactive”.

As to `CC(=O)O[C@H]1CC(C)(C)CC2[C@@]13[C@H](O)C[C@]1(C)[C@@]2(CCC2[C@@]4(C)CC[C@H](O[C@@H]5OC[C@H](O[C@@H]6O[C@H](CO)[C@@H](O)[C@H](O)[C@H]6O[C@@H]6OC[C@@H](O)[C@H](O)[C@H]6O)[C@H](O)[C@H]5O[C@@H]5O[C@H](CO)[C@@H](O)[C@H](O)[C@H]5O)C(C)(C)C4CC[C@]21C)O[C@@H]3O` (some centres undefined), the activity change, negative = cytotoxicity with HeLa was -7.2% [at 11.6 µM]. For the same compound, the Potency in the test on JEG-3 is 2.82 µM (active); in the test with OV90, 3.16 µM (active).

With `C[C@H]1[C@H](O)O[C@@H]2O[C@@]3(C)CC[C@H]4[C@H](C)CC[C@@H]1[C@@]24OO3`, the Potency was 12.6 µM (active) in the test with HeLa, 8.91 µM (active) in the test on Hek293T and 28.2 µM (active) with Tov-21-G. The Potency entry in the test on OV90 is “inactive”.

Turning to `CC(O)/C=C/C1(O)C2(C)COC1(C)CC(O)C2` (centres undefined), the Potency entry in the test with Es-2 and in the test with PA-1 was “inactive” in each case.

Consider `CC(C)C(CO)Nc1nc(Nc2cc(N)cc(Cl)c2)c2ncn(C(C)C)c2n1` (centres undefined), for which the Potency was 25.1 µM (active) in the test on HeLa; 14.1 µM (active) with PA-1; 28.2 µM (active) in the test with SKOV3; 22.4 µM (active) in the test on Tov-21-G; 20 µM (active) in the test on Tov112D.
